Screening data (PubChem)
ALOX12 inh – inhibitors of human 12S-lipoxygenase ALOX12 | P18054 | Potency, µM (series often up to 108 µM), without a hit: at the top dose activity change, negative = inhibition, actives largely listed as inhibitors | purified 12hLO, xylenol orange hydroperoxide absorbance | hit rate 1.1% among 580,000; note: % is set by controls: 0 for no effect and ±100 for the full control effect
Target sequence (P18054 whole entry, looked up): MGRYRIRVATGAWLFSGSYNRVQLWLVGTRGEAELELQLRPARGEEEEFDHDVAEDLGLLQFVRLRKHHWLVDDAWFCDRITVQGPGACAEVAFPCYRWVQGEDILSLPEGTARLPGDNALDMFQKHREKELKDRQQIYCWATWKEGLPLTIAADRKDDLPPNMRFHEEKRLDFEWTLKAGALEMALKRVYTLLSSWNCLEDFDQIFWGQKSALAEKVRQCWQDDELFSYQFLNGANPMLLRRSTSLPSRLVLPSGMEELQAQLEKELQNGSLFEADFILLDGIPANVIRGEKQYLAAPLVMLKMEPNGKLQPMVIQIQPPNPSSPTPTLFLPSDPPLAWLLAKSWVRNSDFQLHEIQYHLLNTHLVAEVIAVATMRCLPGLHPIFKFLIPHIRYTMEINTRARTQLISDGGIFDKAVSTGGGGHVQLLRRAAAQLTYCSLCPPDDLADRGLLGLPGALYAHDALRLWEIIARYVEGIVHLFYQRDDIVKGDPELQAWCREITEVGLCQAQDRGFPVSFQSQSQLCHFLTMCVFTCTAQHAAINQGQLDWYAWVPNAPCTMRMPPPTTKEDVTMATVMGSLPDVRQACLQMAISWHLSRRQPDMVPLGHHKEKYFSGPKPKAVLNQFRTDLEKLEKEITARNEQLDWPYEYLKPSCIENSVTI
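Hydroperoxide product was detected by ferrous iron/xylenol orange as the 573 to 405 nm absorbance ratio. Arachidonic acid at 40 uM (final) was turned over for 30 min at room temperature by 150 nM human 12hLO, pH 7.0 Hepes buffer, after 15 min compound preincubation.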
BCR signal inh – chronic active BCR signaling inhibition; ABC-DLBCL IkBa-CBG/CBR reporter, luminescence ratio, 4 h; hit rate 0.05% among 340,000; Potency, µM (series often up to 46.1 µM), for inactives: at the top dose activity change, negative = inhibition, most hits filed as inhibitors; AID 493014; active = well fitted inhibition curve with a large enough effect in the signal ratio, with a control signal flat, not every such curve was filed as active; inconclusive = small, poorly fitted or top-dose-only effect, or effect the other way, or a change in a side signal; the % refers to the signal ratio;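 note: plate controls were basal doxycycline-induced cells for no effect and cells given 10 µM MG132 for full effect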
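TMD8 human ABC-DLBCL cells with doxycycline-inducible IκBα–green luciferase fusion and unfused red luciferase, in 0.5% FBS medium; compounds up to 46 uM, 4 h at 37C. Green/red luminescence ratio, filter-overlap corrected, fitted to concentration-response curves.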
Anesthetic bind – candidate novel general anesthetic via apoferritin binding | apoferritin/1-aminoanthracene competitive binding, fluorescence | Potency, µM (top dose mostly 77.5 µM), for inactives: at the highest dose activity change, negative = displacement, hits mostly inhibitors | hit rate 0.074% among 350,000; note: % is set by controls: 0 for no effect and ±100 for the full control effect; nearly all actives have a fitted effect of over 20% in size
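Horse-spleen apoferritin (10 uM) was mixed with 50% saturated 1-aminoanthracene in PBS, exposed to compounds for 10 min at room temperature, and read for fluorescence (ex 380 nm, em 535 nm). Competitive displacement was fitted with a four-parameter Hill equation.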
Glioma ERSR ind – inducers of ER stress response in human glioma cells; Potency, µM, for the others: top-dose activation, usual class: activators; hit rate 0.02% among 420,000; U87-MG GRP78 promoter luciferase reporter, 16 h; note: series mostly up to about 76 µM; % of control where 0% means no effect; nearly all actives have a fitted effect of over 35% in size
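Stably transfected U87-MG glioma cells carrying a GRP78-based luciferase sensor; 16 h compound incubation. Luminescence end-point read 10 min after Bright-Glo addition at room temperature.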
* marks the source's active call; other numbers are inactive results; u = inconclusive; x = no result given; ! = not confirmed by another sample; [ ] = remark or other dose. Compounds with a hit are over-represented: about 1.1% of the library has one in this group of screens. Unless noted, calls come from the whole dose curve; as a rule, active = well fitted curve in the direction sought with a large enough effect; inconclusive = small, poorly fitted or top-dose-only effect, or another doubt; inactive = no such curve, though single readings can be large; an effect the other way counts as inactive or inconclusive. Potency is the fitted concentration of half-maximal effect.

SMILES	ALOX12 inh	BCR signal inh	Anesthetic bind	Glioma ERSR ind
Oc1cccc2c(N=Cc3ccc(F)c(F)c3)cccc12	22.4µM*	x	x	x
Nc1ccccc1OCC1CCCO1 (configuration not stated)	9.0%	x	x	x
COc1ccc(C23CC4CC(C2)CC(c2ccc(OC)c(C(=O)NC(C)C)c2)(C4)C3)cc1C(=O)NC(C)C	18.8%	x	x	x
O=C(Nc1oc2ccc(Cl)cc2c(=O)c1-c1ccccc1)c1cccc([N+](=O)[O-])c1	0.3%	x	x	x
S=c1[nH]nc(COc2ccc(Cl)cc2)n1Cc1ccco1	39.8µM*	4.6%	-9.6%	3.4%
COCCN(CCOC)Cc1cc(=O)oc2cc(C)c(C)cc12	14.1µM*	x	x	-0.7%
Cc1c(O)cc2c(c1O)C(=O)CC(c1ccccc1)O2 (configuration not stated)	u	10.6%	-21.6%	28.2µM*
c1ccc(CN2CCN(CCOCCOc3ccc4c(c3)CCC4)CC2)cc1	50.1µM*	2.6%	-3.7%	-3.4%
Fc1ccc(Nc2ncncc2-c2ccoc2)cc1	39.8µM*	x	x	-3.7%
COc1ccc(C(=O)N2CCC(c3nn(-c4ccc(Cl)cc4)c(=O)[nH]3)CC2)cc1	35.5µM*	x	x	x
Fc1ccc(CSc2cccc3cccnc23)cc1	1.6%	x	x	x
Cc1cccc(NC(=O)CCc2ccccc2)c1	-2.7%	-25.1%	u	2.3%
N#C/C(=C\c1ccc(O)c(O)c1)S(=O)(=O)c1ccccc1	3.16µM*	1.4%	-13.3%	-6.4%
CCCC(OC(=O)CC1Sc2ccccc2NC1=O)C(=O)NCc1ccco1 (configuration not stated)	31.6µM*	-3.4%	-9.5%	-2.8%
O=C(NCC(c1ccco1)N1CCc2ccccc21)C(=O)Nc1ccccc1F (configuration not stated)	-17.4%	-4.9%	x	-6.0%
O=C(O)/C(=C\c1ccc(Br)cc1)Sc1nc2ccccc2s1	8.91µM*	x	x	x
CCCCNC(=O)CC(c1cccc([N+](=O)[O-])c1)c1c[nH]c2ccccc12 (configuration not stated)	-6.4%	x	x	x
c1ccc(Nc2ncncc2-c2ccoc2)cc1	17.8µM*	x	x	-2.0%
Cc1cccc(NC(=O)CCN2CCN(Cc3cccc4ccccc34)CC2)c1	28.2µM*	x	x	x
Cc1cc(SCC(=O)c2ccc3c(c2)OCO3)nc2ccccc12	-23.1%	u	u	3.7%
S=C1NC(c2ccccc2)N2C(=S)NC(c3ccccc3)N12 (configuration not stated)	15.8µM*	7.9%	5.4%	4.5%
Cn1c(=O)c2c(nc(CN3CCN(Cc4ccccc4)CC3)n2CC(N)=O)n(C)c1=O	-22.4%	x	x	x
C/C(=N/NS(=O)(=O)c1ccc(Cl)cc1)c1ccncc1	u	u	-3.4%	0.8%
COc1ccc(-c2csc(Nc3ncccc3C)n2)cc1OC	u	u	-4.6%	-2.1%
O=C(c1ccoc1)N(Cc1cccs1)C1CC1	8.3%	x	x	x
SMILES	ALOX12 inh	BCR signal inh	Anesthetic bind	Glioma ERSR ind
CCN1CCC(N2CCN(c3ccc(Cl)cc3)CC2)CC1	x	2.6%	-3.5%	-3.8%
CC(C)Cn1c(-c2ccc(Br)cc2)c[nH]c1=S	35.5µM*	2.5%	-18.8%	-2.6%
COc1cc2oc(=O)c(CC(=O)NC3CCS(=O)(=O)C3)c(C)c2cc1Cl (configuration not stated)	3.8%	x	x	x
CCOC(=O)C1=C(C)NC2=C(C(=O)c3ccccc32)C1c1ccc([N+](=O)[O-])o1 (configuration not stated)	28.2µM*	12.9%	-12.6%	-1.9%
COc1ccc(Cl)cc1NC(=O)C(C)OC(=O)c1ccsc1 (configuration not stated)	4.5%	x	x	x
Cc1ccc(NC(=O)CN2C(=O)NC(c3ccc(Cl)cc3)C3=C2COC3=O)cc1 (configuration not stated)	11.2µM*	x	x	x
CC(=O)N(C1=C(Cl)C(=O)c2ccccc2C1=O)C1CCCCC1	1.78µM*	u	-12.0%	-12.8%
O=C(CSCc1ccccc1Br)NNC(=S)NCc1ccco1	44.7µM*	0.2%	-19.7%	-3.6%
CC(Oc1ccc(C(C)(C)C)cc1)C(=O)Nc1cccc2cccnc12 (configuration not stated)	4.6%	x	x	x
COc1cccc(-c2n[nH]c(=S)n2Cc2ccco2)c1	17.8µM*	-7.3%	5.1%	0.1%
COc1ccc(N(CC(=O)Nc2ccc(OC)cc2OC)S(=O)(=O)c2ccccc2)cc1	2.9%	u	-10.1%	-2.6%
Cc1cccc(/C=C(/C#N)C(=O)c2c(C)[nH]c3ccccc23)c1	13.1%	x	x	x
O=C(c1ccc(C(F)(F)F)cc1)N1CCC(c2nn(-c3ccc(F)cc3)c(=O)[nH]2)CC1	22.4µM*	x	x	x
Cc1cccnc1Nc1nc(-c2ccc(O)c(O)c2)cs1	2.82µM*	u	u	u
c1ccc(CNc2nc(-c3ccoc3)nc3ccccc23)cc1	15.8µM*	x	x	5.1%
CCCCCCC1COC(c2ccc(OCC)cc2)OC1 (configuration not stated)	5.4%	x	x	x
C/C(=N\NS(=O)(=O)c1ccc(Br)cc1)c1ccncc1	31.6µM*	u	-21.2%	6.9%
COc1cccc(OC)c1C(=O)NCCc1c[nH]c2ccccc12	38.1%	x	x	x
CCCCn1c(-c2ccco2)n[nH]c1=S	u	-10.6%	-5.7%	-0.7%
CCCCn1nc(C(=O)Oc2ccc(C(C)=O)cc2)c2ccccc2c1=O	-8.8%	x	x	x
COC(=O)CCC(=O)OC1(C)C(=O)C2=CN(Cc3ccccc3)C(c3ccc(OC)cc3)=CC2=C(Br)C1=O (configuration not stated)	u	x	x	-1.2%
CC[C@]12c3[nH]c4ccc(Cl)cc4c3CCN1C(=O)[C@@H](CC(=O)NCCC1=CCCCC1)C[C@@H]2C(=O)N1CCN(C(=O)c2ccco2)CC1	25.1µM*	u	x	3.1%
Cc1c(O)ccc(-c2n[nH]c(C(=O)O)c2-c2nc3ccccc3s2)c1O	35.5µM*	27.4%	9.1%	3.6%
COc1ccc(CCC(=O)Nc2cnc3ccccc3c2)cc1	12.6µM*	9.4%	-6.3%	6.6%
COc1ccc(C(=O)NNC(=S)NC(=O)c2ccc(F)cc2)cc1Br	u	x	x	7.0%
SMILES	ALOX12 inh	BCR signal inh	Anesthetic bind	Glioma ERSR ind
Cc1ccc(CN(C(=O)c2cc(=O)c3cc(Cl)c(C)cc3o2)c2ccccn2)o1	25.1µM*	x	x	x
N#Cc1ccccc1-c1ccc(CSc2nnnn2-c2cccc(F)c2)cc1	-22.6%	x	x	x
CCN(C(=O)c1ccc(F)cc1I)C1CC1	-6.3%	x	x	x
COC(=O)CNC(c1ccccc1)c1cc(Br)ccc1NC(=O)CCN1CCOCC1 (configuration not stated)	39.8µM*	u	-8.0%	-10.9%
CN1CCN(CCOc2ccc3c(=O)c(-c4ccccc4)coc3c2)CC1	5.5%	x	x	x
CCCCC(=O)Nc1ccc2nc(N3CCN(CC)CC3)cc(C)c2c1	-57.5%	x	x	x
NC(=O)CC(c1ccccc1)c1ccc2c(c1)OCO2 (configuration not stated)	13.6%	-6.5%	-2.7%	-2.5%
